Holding throughout (assay): DAPPL (digital affinity profiling via proximity ligation, sequencing); 10 mM Tris-HCl pH 7.5, 50 mM NaCl, 1 mM DTT, 4% glycerol, room temperature, 30 min; GST-TFs on glutathione beads, 16-mer random dsDNA library, 0.1% formaldehyde crosslink after washing; high values mean tight binding
The target in one assay is T1, FLI1 (Homo sapiens, UniProt Q01543 1-452).
T1 sequence: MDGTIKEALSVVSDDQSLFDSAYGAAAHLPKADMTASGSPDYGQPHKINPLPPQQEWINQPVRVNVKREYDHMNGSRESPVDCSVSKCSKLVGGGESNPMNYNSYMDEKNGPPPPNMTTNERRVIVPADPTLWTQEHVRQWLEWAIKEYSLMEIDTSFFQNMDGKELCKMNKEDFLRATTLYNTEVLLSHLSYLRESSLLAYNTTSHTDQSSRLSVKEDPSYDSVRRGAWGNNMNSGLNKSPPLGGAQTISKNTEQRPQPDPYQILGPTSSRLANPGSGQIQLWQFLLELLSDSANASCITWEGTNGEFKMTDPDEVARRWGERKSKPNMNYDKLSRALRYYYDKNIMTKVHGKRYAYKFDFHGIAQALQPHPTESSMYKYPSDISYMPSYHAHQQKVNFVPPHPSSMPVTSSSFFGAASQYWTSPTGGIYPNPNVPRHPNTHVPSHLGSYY
As to conditions: protein: recombinant; tags: N-terminal GST; dsDNA, one strand shown. The gist of the method:
(§1)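 Pools of DNA-barcoded human transcription factors, expressed in yeast as GST fusions on glutathione beads and combined with a tag-only sample, were incubated with 200 nmole of a 16-mer random double-stranded DNA library. Incubation took 30 min at room temperature in Tris/NaCl/DTT/glycerol buffer and was followed by washing, 0.1% formaldehyde crosslinking, proximity ligation (BsaI/T4 ligase, 1 h, 37 °C), PCR amplification and sequencing on an Illumina NextSeq500. Binding signal is the ratio of a hexamer's read frequency for a factor to its frequency for the tag-only sample.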

The next assay deals with T2, ELK1 (Homo sapiens, UniProt P19419 1-428).
T2 sequence: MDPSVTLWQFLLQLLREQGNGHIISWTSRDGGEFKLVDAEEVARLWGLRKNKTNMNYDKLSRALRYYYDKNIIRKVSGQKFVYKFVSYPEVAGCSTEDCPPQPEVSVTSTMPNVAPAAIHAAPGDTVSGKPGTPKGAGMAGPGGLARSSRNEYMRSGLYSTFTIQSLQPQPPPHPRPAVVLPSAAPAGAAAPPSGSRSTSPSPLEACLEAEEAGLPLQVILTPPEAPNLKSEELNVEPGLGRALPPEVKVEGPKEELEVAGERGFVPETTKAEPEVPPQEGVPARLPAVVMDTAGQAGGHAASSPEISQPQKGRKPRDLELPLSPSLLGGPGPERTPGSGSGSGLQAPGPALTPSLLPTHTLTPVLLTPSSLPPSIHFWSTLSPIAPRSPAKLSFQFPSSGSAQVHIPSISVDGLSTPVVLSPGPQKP
The note with it: protein: recombinant; tags: N-terminal GST; dsDNA, one strand shown. In a few lines: as §1

The next assay deals with T3, GABPA (Homo sapiens, UniProt Q06546 1-454).
T3 sequence: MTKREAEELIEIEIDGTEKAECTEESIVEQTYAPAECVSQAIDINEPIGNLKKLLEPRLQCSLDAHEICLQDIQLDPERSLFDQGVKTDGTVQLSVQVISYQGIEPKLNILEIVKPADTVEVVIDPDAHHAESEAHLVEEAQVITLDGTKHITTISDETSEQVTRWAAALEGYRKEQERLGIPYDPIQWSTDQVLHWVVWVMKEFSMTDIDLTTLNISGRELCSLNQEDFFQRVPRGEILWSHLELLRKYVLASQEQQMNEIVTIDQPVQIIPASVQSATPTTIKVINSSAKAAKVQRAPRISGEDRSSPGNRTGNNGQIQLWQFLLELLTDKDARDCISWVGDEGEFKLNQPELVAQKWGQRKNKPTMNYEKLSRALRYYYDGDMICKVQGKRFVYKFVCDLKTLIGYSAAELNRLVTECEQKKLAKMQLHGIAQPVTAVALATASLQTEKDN
The note with it: protein: recombinant; tags: N-terminal GST; dsDNA, one strand shown. In a few lines:
as §1

The next assay deals with T4, ERG (Homo sapiens, UniProt P11308 1-479).
T4 sequence: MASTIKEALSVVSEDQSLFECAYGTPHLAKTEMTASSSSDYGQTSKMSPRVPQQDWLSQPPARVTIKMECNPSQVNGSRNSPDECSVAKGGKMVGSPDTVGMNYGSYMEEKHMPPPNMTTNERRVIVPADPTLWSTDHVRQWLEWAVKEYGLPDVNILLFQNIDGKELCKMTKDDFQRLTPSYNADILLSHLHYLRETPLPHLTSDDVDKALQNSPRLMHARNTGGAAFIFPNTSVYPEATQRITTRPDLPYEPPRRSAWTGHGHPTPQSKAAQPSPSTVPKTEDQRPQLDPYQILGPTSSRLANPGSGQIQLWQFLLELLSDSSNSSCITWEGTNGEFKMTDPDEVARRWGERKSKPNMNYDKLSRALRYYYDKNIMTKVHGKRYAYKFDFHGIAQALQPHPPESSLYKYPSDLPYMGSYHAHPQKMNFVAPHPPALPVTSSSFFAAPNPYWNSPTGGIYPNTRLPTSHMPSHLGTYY
The note with it: protein: recombinant; tags: N-terminal GST; dsDNA, one strand shown. In a few lines:
as §1

A further assay concerns the target ELF1 (Homo sapiens, UniProt P32519 1-619). As to conditions: protein: recombinant; tags: N-terminal GST; dsDNA, one strand shown. In a few lines:
as §1

The target of another assay is T5, EHF (Homo sapiens, UniProt Q9NZC4 1-300).
T5 sequence: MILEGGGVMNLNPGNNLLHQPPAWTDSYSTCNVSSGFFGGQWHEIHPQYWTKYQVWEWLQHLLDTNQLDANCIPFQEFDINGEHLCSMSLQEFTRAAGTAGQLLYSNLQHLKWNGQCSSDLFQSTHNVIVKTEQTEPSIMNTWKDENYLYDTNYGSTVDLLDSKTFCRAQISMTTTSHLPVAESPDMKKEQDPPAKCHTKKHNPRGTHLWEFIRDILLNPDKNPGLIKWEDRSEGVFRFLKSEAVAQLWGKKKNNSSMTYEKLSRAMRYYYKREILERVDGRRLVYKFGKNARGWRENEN
As to conditions: protein: recombinant; tags: N-terminal GST; dsDNA, one strand shown. In a few lines: as §1

For the next assay, the target named is SPI1 (Homo sapiens, UniProt P17947 1-270). The note with it: protein: recombinant; tags: N-terminal GST; dsDNA, one strand shown. The gist of the method: as §1
The target in another assay is T6, ELK3 (Homo sapiens, UniProt P41970 1-407).
T6 sequence: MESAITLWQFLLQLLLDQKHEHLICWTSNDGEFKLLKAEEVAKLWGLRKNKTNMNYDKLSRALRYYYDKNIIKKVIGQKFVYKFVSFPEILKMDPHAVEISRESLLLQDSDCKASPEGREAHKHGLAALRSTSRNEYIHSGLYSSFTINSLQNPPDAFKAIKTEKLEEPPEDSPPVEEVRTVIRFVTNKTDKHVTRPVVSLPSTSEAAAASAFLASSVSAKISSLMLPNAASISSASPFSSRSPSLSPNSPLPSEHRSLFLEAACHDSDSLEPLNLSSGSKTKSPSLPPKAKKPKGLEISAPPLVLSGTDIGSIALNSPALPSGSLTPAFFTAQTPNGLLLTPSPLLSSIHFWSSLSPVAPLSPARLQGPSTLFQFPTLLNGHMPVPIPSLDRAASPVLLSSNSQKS
The note with it: protein: recombinant; tags: N-terminal GST; dsDNA, one strand shown. The gist of the method: as §1

Another assay concerns the target ETV5 (Homo sapiens, UniProt P41161 1-510). As to conditions: protein: recombinant; tags: N-terminal GST; dsDNA, one strand shown. In a few lines: as §1
In the next assay the target is HSF1 (Homo sapiens, UniProt Q00613 1-529). The note with it: protein: recombinant; tags: N-terminal GST; chain copies: 3; dsDNA, one strand shown. The gist of the method: as §1
A further assay concerns the target T7, SPIC (Homo sapiens, UniProt Q8N5J4 1-248).
T7 sequence: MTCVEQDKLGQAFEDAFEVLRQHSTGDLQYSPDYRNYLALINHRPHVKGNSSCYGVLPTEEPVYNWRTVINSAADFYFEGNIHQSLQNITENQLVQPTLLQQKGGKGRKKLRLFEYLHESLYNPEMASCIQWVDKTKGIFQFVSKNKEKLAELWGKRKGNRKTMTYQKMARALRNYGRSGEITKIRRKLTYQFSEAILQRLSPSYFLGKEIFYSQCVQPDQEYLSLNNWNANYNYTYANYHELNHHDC
As to conditions: protein: recombinant; tags: N-terminal GST; dsDNA, one strand shown. In a few lines:
as §1

The next assay has as its target ELF4 (Homo sapiens, UniProt Q99607 1-663). As to conditions: protein: recombinant; tags: N-terminal GST; dsDNA, one strand shown. In a few lines:
as §1

For another assay, the target named is T8, ELK4 (Homo sapiens, UniProt P28324-2 1-405).
T8 sequence: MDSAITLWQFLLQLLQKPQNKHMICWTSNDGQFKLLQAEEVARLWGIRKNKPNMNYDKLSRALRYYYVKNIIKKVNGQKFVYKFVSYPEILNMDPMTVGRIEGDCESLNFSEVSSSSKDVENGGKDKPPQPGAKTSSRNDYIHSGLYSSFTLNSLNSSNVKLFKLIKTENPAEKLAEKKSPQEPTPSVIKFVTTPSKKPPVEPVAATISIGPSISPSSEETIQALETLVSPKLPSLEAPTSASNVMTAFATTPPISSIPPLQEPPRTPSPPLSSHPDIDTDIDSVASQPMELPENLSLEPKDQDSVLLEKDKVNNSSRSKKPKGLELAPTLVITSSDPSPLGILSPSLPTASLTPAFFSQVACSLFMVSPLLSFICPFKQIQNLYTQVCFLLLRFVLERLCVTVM
As to conditions: protein: recombinant; tags: N-terminal GST; dsDNA, one strand shown. The gist of the method: as §1

The next assay deals with T9, ETV2 (Homo sapiens, UniProt O00321 1-342).
T9 sequence: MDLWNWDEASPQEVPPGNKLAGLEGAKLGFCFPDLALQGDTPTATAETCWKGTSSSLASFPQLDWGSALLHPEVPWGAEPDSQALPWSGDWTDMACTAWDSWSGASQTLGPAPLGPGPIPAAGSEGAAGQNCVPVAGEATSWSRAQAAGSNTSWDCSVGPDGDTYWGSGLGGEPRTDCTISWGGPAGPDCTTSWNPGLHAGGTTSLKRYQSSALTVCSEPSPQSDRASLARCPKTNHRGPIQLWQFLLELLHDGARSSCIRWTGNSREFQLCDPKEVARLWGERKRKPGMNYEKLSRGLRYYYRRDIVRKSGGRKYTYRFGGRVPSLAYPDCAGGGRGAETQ
The note with it: protein: recombinant; tags: N-terminal GST; dsDNA, one strand shown. In a few lines: as §1

For another assay, the target named is T10, ELF3 (Homo sapiens, UniProt P78545 1-371).
T10 sequence: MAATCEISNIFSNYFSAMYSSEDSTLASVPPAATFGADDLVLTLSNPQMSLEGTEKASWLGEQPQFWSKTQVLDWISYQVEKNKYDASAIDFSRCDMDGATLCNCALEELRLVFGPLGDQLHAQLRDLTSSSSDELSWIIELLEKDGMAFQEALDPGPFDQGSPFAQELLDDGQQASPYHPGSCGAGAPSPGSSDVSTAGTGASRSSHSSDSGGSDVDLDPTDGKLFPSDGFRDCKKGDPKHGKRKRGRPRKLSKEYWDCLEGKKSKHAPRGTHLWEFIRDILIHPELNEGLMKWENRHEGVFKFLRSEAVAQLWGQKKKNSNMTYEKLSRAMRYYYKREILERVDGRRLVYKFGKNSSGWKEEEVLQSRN
The note with it: protein: recombinant; tags: N-terminal GST; dsDNA, one strand shown. The gist of the method:
as §1

The target of another assay is CRX (Homo sapiens, UniProt O43186 1-299). The note with it: protein: recombinant; tags: N-terminal GST; dsDNA, one strand shown. In a few lines:
as §1

Another assay concerns the target ETV1 (Homo sapiens, UniProt P50549 1-477). As to conditions: protein: recombinant; tags: N-terminal GST; dsDNA, one strand shown. In a few lines: as §1

These results are taken from article PMC7862700, “An all-to-all approach to the identification of sequence-specific readers for epigenetic DNA modifications on cytosine”.

Chain of ELF4 (Q99607 whole entry): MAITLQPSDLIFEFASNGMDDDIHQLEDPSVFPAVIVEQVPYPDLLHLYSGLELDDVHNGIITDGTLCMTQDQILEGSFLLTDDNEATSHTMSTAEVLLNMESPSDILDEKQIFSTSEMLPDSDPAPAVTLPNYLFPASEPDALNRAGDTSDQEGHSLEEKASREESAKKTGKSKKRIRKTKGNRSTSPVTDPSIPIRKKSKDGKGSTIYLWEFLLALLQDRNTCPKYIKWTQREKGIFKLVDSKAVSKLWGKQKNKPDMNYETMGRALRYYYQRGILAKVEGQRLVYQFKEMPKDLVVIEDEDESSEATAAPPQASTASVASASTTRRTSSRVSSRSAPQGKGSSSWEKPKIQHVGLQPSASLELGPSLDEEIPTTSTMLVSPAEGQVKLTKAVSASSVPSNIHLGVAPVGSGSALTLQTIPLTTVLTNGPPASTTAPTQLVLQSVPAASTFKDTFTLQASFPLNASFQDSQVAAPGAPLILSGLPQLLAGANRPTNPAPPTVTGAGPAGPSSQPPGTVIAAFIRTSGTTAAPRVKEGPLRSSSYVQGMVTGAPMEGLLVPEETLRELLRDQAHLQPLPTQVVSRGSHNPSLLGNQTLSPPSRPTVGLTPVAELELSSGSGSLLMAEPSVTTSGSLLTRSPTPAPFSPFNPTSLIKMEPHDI
Chain of CRX (O43186 whole entry): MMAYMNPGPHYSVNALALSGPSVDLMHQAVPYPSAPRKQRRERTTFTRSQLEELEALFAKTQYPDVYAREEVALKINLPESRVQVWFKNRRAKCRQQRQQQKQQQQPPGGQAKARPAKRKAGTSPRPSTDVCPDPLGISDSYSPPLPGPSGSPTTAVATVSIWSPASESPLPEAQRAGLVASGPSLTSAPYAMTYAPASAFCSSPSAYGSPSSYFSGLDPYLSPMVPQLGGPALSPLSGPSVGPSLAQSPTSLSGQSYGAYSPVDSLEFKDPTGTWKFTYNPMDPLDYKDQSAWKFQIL
Chain of HSF1 (Q00613 whole entry): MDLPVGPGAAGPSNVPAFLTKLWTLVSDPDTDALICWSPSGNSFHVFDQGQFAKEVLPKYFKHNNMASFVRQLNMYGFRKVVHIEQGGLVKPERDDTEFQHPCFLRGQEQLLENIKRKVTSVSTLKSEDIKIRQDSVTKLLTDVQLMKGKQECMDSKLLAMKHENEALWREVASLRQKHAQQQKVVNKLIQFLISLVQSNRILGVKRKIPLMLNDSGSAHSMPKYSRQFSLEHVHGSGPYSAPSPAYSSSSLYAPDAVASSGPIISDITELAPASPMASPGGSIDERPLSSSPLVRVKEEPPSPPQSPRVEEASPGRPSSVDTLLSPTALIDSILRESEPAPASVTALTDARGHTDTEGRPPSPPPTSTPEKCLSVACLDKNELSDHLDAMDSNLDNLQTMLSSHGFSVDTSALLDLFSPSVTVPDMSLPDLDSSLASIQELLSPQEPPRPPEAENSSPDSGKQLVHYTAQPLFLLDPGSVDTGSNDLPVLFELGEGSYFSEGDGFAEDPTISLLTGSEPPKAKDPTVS
Chain of ELF1 (P32519 whole entry): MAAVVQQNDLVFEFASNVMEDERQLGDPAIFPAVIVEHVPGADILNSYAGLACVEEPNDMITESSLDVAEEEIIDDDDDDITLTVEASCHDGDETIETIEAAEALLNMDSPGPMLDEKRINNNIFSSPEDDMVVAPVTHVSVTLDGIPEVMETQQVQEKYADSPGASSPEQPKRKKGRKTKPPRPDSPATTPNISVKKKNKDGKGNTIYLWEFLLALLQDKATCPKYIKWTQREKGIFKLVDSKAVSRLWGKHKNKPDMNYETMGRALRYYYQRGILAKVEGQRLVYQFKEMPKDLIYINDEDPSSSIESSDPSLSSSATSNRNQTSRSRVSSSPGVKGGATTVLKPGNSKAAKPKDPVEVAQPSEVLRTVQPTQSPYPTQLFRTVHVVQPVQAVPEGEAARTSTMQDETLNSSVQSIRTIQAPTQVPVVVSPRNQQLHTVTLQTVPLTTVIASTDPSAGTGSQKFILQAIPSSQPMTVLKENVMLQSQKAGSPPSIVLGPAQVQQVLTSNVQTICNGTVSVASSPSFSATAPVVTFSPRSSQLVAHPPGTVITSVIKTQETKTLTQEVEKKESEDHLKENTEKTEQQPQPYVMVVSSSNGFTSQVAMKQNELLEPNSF
Chain of ETV1 (P50549 whole entry): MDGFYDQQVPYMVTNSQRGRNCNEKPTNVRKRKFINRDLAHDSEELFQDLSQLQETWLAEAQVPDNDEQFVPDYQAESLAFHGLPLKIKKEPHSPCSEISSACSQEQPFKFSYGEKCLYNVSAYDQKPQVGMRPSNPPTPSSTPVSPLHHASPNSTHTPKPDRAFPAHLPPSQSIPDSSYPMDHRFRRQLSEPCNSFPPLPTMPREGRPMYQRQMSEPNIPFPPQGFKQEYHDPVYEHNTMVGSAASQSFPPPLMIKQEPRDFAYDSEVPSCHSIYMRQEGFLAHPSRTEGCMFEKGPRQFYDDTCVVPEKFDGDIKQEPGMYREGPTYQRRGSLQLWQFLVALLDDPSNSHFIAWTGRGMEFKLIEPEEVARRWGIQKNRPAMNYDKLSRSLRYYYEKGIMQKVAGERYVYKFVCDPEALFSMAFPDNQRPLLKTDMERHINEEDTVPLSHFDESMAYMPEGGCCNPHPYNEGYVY
Chain of ETV5 (P41161 whole entry): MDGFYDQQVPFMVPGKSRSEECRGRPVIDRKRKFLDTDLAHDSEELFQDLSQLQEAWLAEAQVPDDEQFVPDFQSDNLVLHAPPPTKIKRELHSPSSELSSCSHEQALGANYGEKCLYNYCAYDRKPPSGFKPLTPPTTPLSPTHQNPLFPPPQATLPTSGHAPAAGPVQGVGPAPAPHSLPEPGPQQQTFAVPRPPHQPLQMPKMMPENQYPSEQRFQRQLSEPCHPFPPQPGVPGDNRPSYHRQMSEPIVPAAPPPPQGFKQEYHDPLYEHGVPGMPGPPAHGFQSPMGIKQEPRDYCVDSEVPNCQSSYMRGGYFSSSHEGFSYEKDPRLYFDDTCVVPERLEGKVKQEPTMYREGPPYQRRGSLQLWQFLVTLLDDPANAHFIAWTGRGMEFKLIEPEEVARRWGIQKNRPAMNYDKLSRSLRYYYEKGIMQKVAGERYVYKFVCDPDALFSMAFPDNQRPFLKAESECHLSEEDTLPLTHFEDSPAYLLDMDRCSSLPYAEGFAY

On to AAGAAG, for which the binding signal was 1.05 fold enrichment (6-mer frequency, TF over GST control) in the assay with FLI1; 1.09 fold enrichment (6-mer frequency, TF over GST control) in the assay with ELK1; 1.01 fold enrichment (6-mer frequency, TF over GST control) with GABPA; 1.06 fold enrichment (6-mer frequency, TF over GST control) with ERG; 1.05 fold enrichment (6-mer frequency, TF over GST control) with ELF1; 1.07 fold enrichment (6-mer frequency, TF over GST control) with EHF. In addition, the binding signal with SPI1 was 1.13 fold enrichment (6-mer frequency, TF over GST control); with ELK3 it was 1.05 fold enrichment (6-mer frequency, TF over GST control); in the assay with ETV5, 1.08 fold enrichment (6-mer frequency, TF over GST control); in the assay with HSF1 it was 1.44 fold enrichment (6-mer frequency, TF over GST control); in the assay with SPIC it was 1.23 fold enrichment (6-mer frequency, TF over GST control); with ELF4, 1.06 fold enrichment (6-mer frequency, TF over GST control). Also, the binding signal with ELK4 is 1.18 fold enrichment (6-mer frequency, TF over GST control); with ETV2 it was 1.19 fold enrichment (6-mer frequency, TF over GST control); with ELF3, 1.26 fold enrichment (6-mer frequency, TF over GST control); with CRX it was 1.21 fold enrichment (6-mer frequency, TF over GST control); in the assay with ETV1 it was 1.1 fold enrichment (6-mer frequency, TF over GST control).
